Experimental data taken from PubChem BioAssay (EPA / NIEHS).
Records with an inconclusive call do not appear. Calls of active or inactive are those of the source. The calls were made as follows, unless noted: active = hit-call score of the fitted dose curve at least 0.9, where 1 is the maximum; inactive = score below 0.9.

Columns and labels:
[1] = IUF_NPC1_viability_72hr: Viability Assessment at 72 hours in the Leibniz Research Institute for Environmental Medicine (IUF) Neural Progenitor Cell Proliferation Assay (NPC1) (AID 2284209)
Procedure, shortened: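 Three-day continuous exposure of human neural progenitor spheres under EGF/FGF-driven proliferation; cell viability scored by alamar blue signal versus DMSO.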

[2] = CCTE_Mundy_HCI_Cortical_Synap_Neur_Matur_NeuriteSpotCountPerNeuriteLength: CCTE's Synaptogenesis and Neurite Maturation Assay in rat cortical cells for Neurite Spot Count per Neurite Length, Mundy Lab (AID 2284210)
Procedure, shortened: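 Neurite-associated synapse density (synaptophysin puncta per unit neurite length) is measured by fluorescence high-content imaging in rat cortical cultures treated from DIV 7 and fixed at DIV 12, with DMSO as negative control.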

[3] = CCTE_Mundy_HCI_Cortical_Synap_Neur_Matur_BPCount: CCTE's Synaptogenesis and Neurite Maturation Assay in rat cortical cells for Branch Point Count, Mundy Lab (AID 2284211)
Procedure, shortened: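 In this multiplexed morphology assay, cortical cells from rat receive chemicals at DIV 7 and are fixed at DIV 12, then immunostained and imaged; branch points are counted, with DMSO as baseline.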

[4] = CCTE_Mundy_HCI_Cortical_NOG_NeuriteCount: CCTE's Neurite Outgrowth Assay in rat cortical cells for Neurite Count, Mundy Lab (AID 2284212);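 also: cells fixed about two days after chemical exposure began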
Procedure, shortened: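 Rat cortical primary cells; compound added 2 h post-plating, 1/10 dilution of working solution. Anti-betaIII-tubulin/AF488 ICC; ArrayScan neurite count vs DMSO.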

[5] = CCTE_Mundy_HCI_Cortical_NOG_NeuriteLength: CCTE's Neurite Outgrowth Assay in rat cortical cells for Neurite Length, Mundy Lab (AID 2284213)
Procedure, shortened: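 First, rat primary cortical cells were plated and, 2 h later, given test chemical as a 1/10 dilution. Finally, βIII-tubulin immunostaining enabled automated imaging of neurite length.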

[6] = CCTE_Mundy_HCI_Cortical_Synap_Neur_Matur_NeuriteLength: CCTE's Synaptogenesis and Neurite Maturation Assay in rat cortical cells for Neurite Length, Mundy Lab (AID 2284214)
Procedure, shortened: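 DMSO-normalised neurite length, from high-content imaging of anti-MAP2-stained rat cortical cells fixed at DIV 12. Glia were suppressed with AraC (DIV 5) before chemical exposure from DIV 7.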

[7] = CCTE_Mundy_HCI_Cortical_Synap_Neur_Matur_NeuriteSpotCountPerNeuron: CCTE's Synaptogenesis and Neurite Maturation Assay in rat cortical cells for Neurite Spot Count per Neuron Count, Mundy Lab (AID 2284215)
Procedure, shortened: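 Rat primary cortical cultures given AraC at DIV 5, dosed from DIV 7 to DIV 12 with media change. Fixed, stained for MAP2, synaptophysin and Hoechst; neurite-associated synaptophysin puncta per neuron quantified by high-content imaging versus DMSO.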

[8] = CCTE_Mundy_HCI_hN2_NOG_NeuriteCount: CCTE's Neurite Outgrowth Assay in human hN2 cells for Neurite Count, Mundy Lab (AID 2284219; active = hit-call score of the fitted dose curve at least 0.9, where 1 is the maximum)
Procedure, shortened: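 In this morphology assay, hNP1-derived neurons received test chemical 2 h post-plating and were fixed two days later in warm paraformaldehyde/sucrose containing Hoechst 33342. Neurites, labelled by rabbit anti-βIII-tubulin (1:800) and Alexa Fluor-488 (1:500), were counted automatically.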

[9] = CCTE_Mundy_HCI_hN2_NOG_NeuriteLength: CCTE's Neurite Outgrowth Assay in human hN2 cells for Neurite Length, Mundy Lab (AID 2284220; active = hit-call score of the fitted dose curve at least 0.9, where 1 is the maximum)
Procedure, shortened: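 Using βIII-tubulin immunofluorescence and Hoechst nuclear counterstain, this component quantifies neurite length in hNP1-derived neurons.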

[10] = CCTE_Mundy_HCI_hN2_NOG_NeuronCount: CCTE's Neurite Outgrowth Assay in human hN2 cells for Neuron Count, Mundy Lab (AID 2284221; active = hit-call score of the fitted dose curve at least 0.9, where 1 is the maximum)
Procedure, shortened: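 Read-out is the number of betaIII-tubulin-positive neurons imaged by automated high-content analysis, with DMSO as negative control.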

[11] = CCTE_Mundy_HCI_Cortical_Synap_Neur_Matur_NeuriteCount: CCTE's Synaptogenesis and Neurite Maturation Assay in rat cortical cells for Neurite Count, Mundy Lab (AID 2284222);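 also: exposure from day 7 to day 12 in vitro with readout at day 12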
Procedure, shortened: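 Primary rat cortical cells were plated, treated with AraC at DIV 5, then exposed to chemicals from DIV 7 through DIV 12. After fixation and immunostaining for MAP2 and synaptophysin, imaging quantified neurites, with DMSO as the negative control.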

[12] = CCTE_Mundy_HCI_Cortical_Synap_Neur_Matur_CellBodySpotCount: CCTE's Synaptogenesis and Neurite Maturation Assay in rat cortical cells for Cell Body Spot Count, Mundy Lab (AID 2284223)
Procedure, shortened: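 Primary rat cortical cultures, AraC added at DIV 5; dosed DIV 7 through DIV 12 […]. Fixed, stained for MAP2 and synaptophysin with Hoechst; cell body-associated synaptophysin puncta per neuron counted by high-content imaging, loss vs DMSO.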

[13] = CCTE_Mundy_HCI_Cortical_NOG_BPCount: CCTE's Neurite Outgrowth Assay in rat cortical cells for Branch Point Count, Mundy Lab (AID 2284237)
Procedure, shortened: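 Measured 50.33 h after dosing, this morphology endpoint uses rat primary cortical cultures labelled for betaIII-tubulin. Branch points are quantified by high-content imaging, with DMSO as negative control and baseline.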

[14] = CCTE_Mundy_HCI_hNP1_Casp3_7: CCTE's Caspase-Glo 3/7 Assay in human neuroprogenitor cells for Apoptosis, Mundy Lab (AID 2284240)
Procedure, shortened: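 Neuroepithelial-lineage stem cells from WA09 embryonic cells were treated with chemicals after 40–44 h of culture. Twenty-four hours later, caspase-3/7 activation was detected luminescently after a 30 min room-temperature reagent step, with DMSO as baseline.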

[15] = CCTE_Mundy_HCI_hNP1_CellTiter: CCTE's Cell Titer-Glo 2 Assay in human neuroprogenitor cells for Viability, Mundy Lab (AID 2284241; active = hit-call score of the fitted dose curve at least 0.9, where 1 is the maximum)
Procedure, shortened: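 Measures ATP content in human neural progenitors derived from WA09 embryonic cells. Read-out at 26.5 hours after dosing, with DMSO serving as the negative control and baseline.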

[16] = CCTE_Mundy_HCI_Cortical_Synap_Neur_Matur_NeuronCount: CCTE's Synaptogenesis and Neurite Maturation Assay in rat cortical cells for Neuron Count, Mundy Lab (AID 2284242; active = hit-call score of the fitted dose curve at least 0.9, where 1 is the maximum)
Procedure, shortened: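 Measured at DIV 12: fluorescently labelled neurons (Hoechst nuclei, MAP2) in rat primary cortical cultures, counted by high-content imaging. AraC suppressed glia from DIV 5; DMSO served as negative control.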

[17] = IUF_NPC2c_oligodendrocyte_migration_120hr: Leibniz Research Institute for Environmental Medicine (IUF) 120-hour Neural Progenitor Cell Migration Assay for Oligodendrocyte Migration (NPC2c) (AID 2284297);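 also: O4-positive oligodendrocyte migration distance divided by radial glia migration distance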
Procedure, shortened: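 Human fetal neural progenitor spheres (0.3 mm) are plated on poly-D-lysine/laminin in N2 differentiation medium and exposed for 120 h, with half-medium renewal at day 3. Oligodendrocyte (O4+) migration distance comes from ICC imaging, normalised to radial glia migration.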

[18] = IUF_NPC2a_radial_glia_migration_120hr: Leibniz Research Institute for Environmental Medicine (IUF) 120-hour Neural Progenitor Cell Migration Assay for Radial Glia Migration (NPC2a) (AID 2284298)
Procedure, shortened: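 Human fetal-cortex neural progenitor spheres (0.3 mm) plated on poly-D-lysine/laminin in N2 differentiation medium, exposed 120 h at 37C with half-medium renewal at day 3. Radial glia migration distance (um) measured from Hoechst-stained nuclei images; DMSO baseline.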

[19] = IUF_NPC2a_radial_glia_migration_72hr: Leibniz Research Institute for Environmental Medicine (IUF) 72-hour Neural Progenitor Cell Migration Assay for Radial Glia Migration (NPC2a) (AID 2284299)
Procedure, shortened: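 Spheres of human primary neural progenitors migrate on poly-D-lysine/laminin under compound exposure at 37C, 5% CO2. The 72 h radial glia migration distance comes from brightfield images, measured manually.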

[20] = IUF_NPC2b_neuronal_migration_120hr: Leibniz Research Institute for Environmental Medicine (IUF) 120-hour Neural Progenitor Cell Migration Assay for Neuron Migration (NPC2b) (AID 2284300)
Procedure, shortened: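 0.3 mm hNPC spheres on poly-D-lysine/laminin in N2 differentiation medium exposed 120 h, half-medium refresh day 3; 7 concentrations, DMSO max 0.1%. Neuron (TUBB3) distance from sphere core by ICC imaging, normalised to radial glia migration.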

[21] = IUF_NPC3_neuronal_differentiation_120hr: Leibniz Research Institute for Environmental Medicine (IUF) 120-hour Neuronal Differentiation Assay (NPC3) (AID 2284301)
Procedure, shortened: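 Neuronal differentiation of primary human neural progenitors measured by high-content imaging: percent TUBB3+ of Hoechst+ nuclei within migrated area at 120 h, seven-point serial dilution plus solvent control, gain or loss relative to DMSO.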

[22] = IUF_NPC4_neurite_length_120hr: Leibniz Research Institute for Environmental Medicine (IUF) 120-hour Neuronal Morphology Assay for Neurite Length (NPC4) (AID 2284302)
Procedure, shortened: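 Neurons from differentiating human fetal neural progenitor spheres are scored for average neurite length after five days of compound exposure. Fitting uses DMSO as negative control.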

[23] = IUF_NPC5_oligodendrocyte_differentiation_120hr: Leibniz Research Institute for Environmental Medicine (IUF) 120-hour Oligodendrocyte Differentiation Assay (NPC5) (AID 2284304; active = hit-call score of the fitted dose curve at least 0.9, where 1 is the maximum;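 also: primary human fetal neural progenitor spheres plated to migrate and differentiate; share of O4-positive cells among Hoechst nuclei found by CNN image analysis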)
Procedure, shortened: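 Human fetal neural progenitor spheres (0.3 mm) plated on poly-D-lysine/laminin in N2 differentiation medium and exposed for 120 h at 7 concentrations, with half-medium renewal at day 3. O4-positive cells identified by CNN, expressed as percent of Hoechst nuclei.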

[24] = IUF_NPC2-5_cytotoxicity_72hr: Cytotoxicity Assessment at 72 hours in the Leibniz Research Institute for Environmental Medicine (IUF) Neural Progenitor Cell Migration and Differentiation Assay for Cytotoxicity (NPC2-5) (AID 2284306; active = hit-call score of the fitted dose curve at least 0.9, where 1 is the maximum;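 also: LDH release into supernatant measured by resorufin fluorescence marking membrane damage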)
Procedure, shortened: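 Primary human neural progenitor spheres migrate and differentiate on laminin. Compound is present from the start of differentiation, with DMSO kept at or below 0.1%. At 72 h, supernatant LDH is quantified fluorometrically, with values fitted in the positive direction.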

[25] = IUF_NPC2-5_cytotoxicity_120hr: Cytotoxicity Assessment at 120 hours in the Leibniz Research Institute for Environmental Medicine (IUF) Neural Progenitor Cell Migration and Differentiation Assay (NPC2-5) (AID 2284307; active = hit-call score of the fitted dose curve at least 0.9, where 1 is the maximum)
Procedure, shortened: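 Human fetal (GW 16-19) neural progenitor spheres (0.3 mm) plated on poly-D-lysine/laminin in N2 differentiation medium, exposed 120 h with half-medium renewal at day 3; 7 concentrations plus solvent control, DMSO ≤0.1%. LDH release in supernatant read by resorufin fluorescence.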

[26] = IUF_NPC2-5_cell_number_120hr: Cell Number Assessment at 120 hours in the Leibniz Research Institute for Environmental Medicine (IUF) Neural Progenitor Cell Migration and Differentiation Assay (NPC2-5) (AID 2284308);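 also: count of Hoechst-stained nuclei in migration zone around plated human neural progenitor spheres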
Procedure, shortened: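 Human fetal neural progenitor spheres (0.3 mm) plated on poly-D-lysine/laminin in N2 differentiation medium, exposed five days across 7 concentrations with half-medium refresh at day 3. Hoechst-positive nuclei counted in migration area at 120 h, relative to DMSO.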

[27] = IUF_NPC2-5_viability_120hr: Viability Assessment at 120 hours in the Leibniz Research Institute for Environmental Medicine (IUF) Neural Progenitor Cell Migration and Differentiation Assay (NPC2-5) (AID 2284312)
Procedure, shortened: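 Human fetal (GW 16-19) neural progenitor spheres of 0.3 mm were plated on poly-D-lysine/laminin in N2 differentiation medium and exposed from day 0 for 120 h, with half-medium refresh at day 3. Viability was read as alamar blue resazurin-to-resorufin fluorescence against DMSO.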

[28] = IUF_NPC1_cytotoxicity_72hr: Cytotoxicity Assessment at 72 hours in the Leibniz Research Institute for Environmental Medicine (IUF) Neural Progenitor Cell Proliferation Assay (NPC1) (AID 2284332; active = hit-call score of the fitted dose curve at least 0.9, where 1 is the maximum;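 also: rising LDH signal means more cytotoxicity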)
Procedure, shortened: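 Readout is fluorescence from LDH-dependent resazurin conversion, sampled from culture medium after compound contact lasting 72 h. Each well holds one 0.25-0.35 mm human progenitor sphere kept at 37C, 5% CO2 with EGF and FGF.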

Measured: outcome

C[C@H](CS)C(=O)N1CCC[C@H]1C(=O)O
inactive: all assays above
